Results taken from PubChem BioAssay AID624331 (National Center for Advancing Translational Sciences (NCATS), 2012).
Results filed as inconclusive are left out. The source made the active and inactive calls. Calls come from the whole dose curve; as a rule, active = well fitted activation curve with a large enough effect; inconclusive = small, poorly fitted or top-dose-only effect; inactive = no such curve, though single readings can be large or run the other way.

Assay: qHTS assay for re-activators of p53 using a Luc reporter: Hit Validation with no p53 Expressed; for activity change, positive = activation: 0% is about no effect
Conditions: p53-null cells, luciferase reporter counter-screen; series mostly up to 46.1 µM; activity change, positive = activation: at the top concentration
Method in brief: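 Without p53 expression, cells (1000/well, Opti-MEM + 10% FBS) were exposed 24 h at 37 deg C to compounds in a 1:5 series from 10 mM stock (top 46.1 µM in well). Luminescent signal read 10 min after Amplite addition; actives flag unspecific activation.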
Potency is the fitted concentration of half-maximal effect.

Row | SMILES | activity change, positive = activation | Potency
1 | Cc1cc(C)cc(NC(=O)c2sc3nc(C)cc(C)c3c2N)c1 | 77.9% (inactive) | 
2 | Cc1ccc(C)n1-c1cccc(NC(=O)c2ccccc2)c1 | -22.5% (inactive) | 
3 | Cc1ccc(-c2cc3nc(C)cc(NCc4ccco4)n3n2)cc1 | 57.4% (inactive) | 
4 | CCN(CC(=O)NCc1cccs1)c1ccc(S(=O)(=O)N2CCOCC2)cn1 | -11.2% (inactive) | 
5 | CCCCC(=O)NC(c1ccc(Cl)cc1Cl)c1ccc2cccnc2c1O (stereo not given) | 73.7% (inactive) | 
6 | O=C(Nc1ccc(OC(F)(F)F)cc1)c1cnc2n(c1=O)CCS2 | -11% (inactive) | 
7 | O=C(Nc1ccc(F)cc1F)c1cc2nc3c(c(C(F)(F)F)n2n1)CCCC3 |  | 5.8 µM (active)
8 | CC(C)(C)c1cc(-n2ccnc2)n2ncc(-c3ccc(Cl)cc3)c2n1 | 27.1% (inactive) | 
9 | Cc1cc(C(=O)CSc2nnc(N)s2)c(C)n1Cc1cccs1 | -10.8% (inactive) | 
10 | C=CCOc1c(Br)cc(CNCCCN2CCOCC2)cc1OC | -42.5% (inactive) | 
11 | CCCN1CCC(=NNC(=O)CSc2cc(C)c(Br)cc2C)CC1 | -19.9% (inactive) | 
12 | Cc1csc(SCC(=O)Nc2ccc(C)c(F)c2)n1 | -5.54% (inactive) | 
13 | O=C(CC1CCCCC1)NCc1ccc(Cl)cc1 | 0.113% (inactive) | 
14 | OCc1cc(Br)ccc1OCc1nc2ccccc2s1 | 32.1% (inactive) | 
15 | Cc1ccc2nc(C(F)(F)F)c(C#N)c(N)c2c1 | -43.8% (inactive) | 
16 | Cc1occc1C(=O)NNC(=S)Nc1ccccc1C(F)(F)F | 1.85% (inactive) | 
17 | COC(=O)CCC(=O)COc1ccccc1C#N | 18.7% (inactive) | 
18 | CC1C(=O)CCN(C(C)(C)C)C1C (stereo not given) | -10.9% (inactive) | 
19 | O=C(Nc1cccnc1)c1ccc([N+](=O)[O-])s1 | -52.7% (inactive) | 
20 | C/C(=N\NC(=O)c1cccs1)C(C)(C)C | -24.5% (inactive) | 

Row | SMILES | activity change, positive = activation | Potency
21 | O=[N+]([O-])c1cccc(NC(=S)N2CCc3ccccc32)c1 | -2.98% (inactive) | 
22 | CN(C(=O)NC(=O)C1=C(N2CCOCC2)/C(=C/c2ccccc2)CC1)S(C)(=O)=O | 93.6% (inactive) | 
23 | N/C(=N\OC(=O)c1ccccc1Cl)c1ccc(Cl)cc1 | 46.8% (inactive) | 
24 | COc1ccc(C(=O)N=c2nc3ccccn3s2)cc1 | 7.05% (inactive) | 
25 | S=C(Nc1ccccc1)Nc1nc2ccccc2n1CCOc1ccc(Br)cc1 | -17.4% (inactive) | 
26 | Cc1ccc(C)c(OCC(O)CN2C(C)CCCC2C)c1 (stereo not given) | 14.9% (inactive) | 
27 | COc1cc(/C=N/Nc2nc3ccccc3s2)ccc1OC(=O)c1ccccc1F | 28.2% (inactive) | 
28 | O=C(/C=C/c1ccco1)NC(=S)Nc1cc(-c2nc3ccccc3s2)ccc1Cl | -2.97% (inactive) | 
29 | Cc1ccc(C(=O)NC(=C(Cl)Cl)S(=O)(=O)c2ccccc2)cc1 | -47% (inactive) | 
30 | O=C(NC12CC3CC(CC(C3)C1)C2)c1ccc(-c2cccc(Cl)c2)o1 | 79.9% (inactive) | 
31 | Cc1cc(C(=O)NC2CCCCC2)c(C)n1-c1ccc(F)cc1 | 27.4% (inactive) | 
32 | O=c1[nH]c(N/N=C/c2ccc(O)cc2)nc2ccccc12 | -0.234% (inactive) | 
33 | c1ccc(-n2ncc3c(N4CCCCC4)ncnc32)cc1 | -18.3% (inactive) | 
34 | Oc1[nH]c2ccccc2c1C=Nc1ccc2c(c1)OCCO2 | 36.1% (inactive) | 
35 | Nc1c(C(=O)CSc2nc3ccccc3o2)c(=O)[nH]c(=O)n1C1CC1 | -8.39% (inactive) | 
36 | Cc1ccc(OCC(=O)c2cc(C)n(C3CC3)c2C)c([N+](=O)[O-])n1 | -11.5% (inactive) | 
37 | COc1ccc2[nH]c(=O)c3c(c2c1)OC(C)(C)C=C3 | -65.7% (inactive) | 
38 | O=C(COC(=O)c1cn(-c2ccccc2)nc1-c1ccc(F)cc1)Nc1ncc(Cl)cc1Cl | 13.6% (inactive) | 
39 | Cc1ccc(C(=O)Nc2ccn(C)n2)cc1 | 1.22% (inactive) | 
40 | O=C(Nc1ncc(Cc2ccccc2)s1)c1cccs1 | 50.1% (inactive) | 
